Assay outcomes as filed in PubChem BioAssay.
Mtb hypoxia inh = PubChem AID 1159583 | M. tuberculosis hypoxia-regulated fluorescent reporter, fluorescence | fluorescence inhibition, % (test concentration not listed) | 0.1% of 300,000 active; in the data active = fluorescence inhibition mostly above about 23%, no sharp cut-off; inactive = mostly below about 17%
VHR inh abs = VHR1 phosphatase inhibitors, primary screen, biochemical, absorbance, uHTS; Dual specificity protein phosphatase 3 (Homo sapiens), P51452; 0.52% of 290,000 active; AID 1654, 2009; recombinant VHR phosphatase, pNPP absorbance; inhibition, % at 13.3 µM; in the data active = inhibition above about 50%
Target sequence (P51452 whole entry, looked up): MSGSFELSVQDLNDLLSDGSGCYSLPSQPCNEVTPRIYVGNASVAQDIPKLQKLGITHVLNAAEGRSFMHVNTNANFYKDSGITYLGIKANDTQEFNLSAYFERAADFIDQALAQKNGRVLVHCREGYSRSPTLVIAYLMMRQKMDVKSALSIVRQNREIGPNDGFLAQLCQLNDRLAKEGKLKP
SSB-PriA inh = inhibitors of Klebsiella pneumoniae PriA binding to SSB C-terminal tail, primary screen, biochemical, AlphaScreen; 0.6% of 430,000 active; AlphaScreen SSBct-PriA binding, biotinylated peptide; inhibition, % at 33 µM; PriA–SSB C-terminal tail interaction (Klebsiella pneumoniae); in the data active = inhibition mostly above about 37%, no sharp cut-off; inactive = mostly below about 20%;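 note: plate controls were negative control peptide for no effect and reference peptide for full effect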
SARS 3CLpro inh = SARS-CoV 3CLpro protease inhibitors, primary screen, biochemical, quenched FRET | recombinant SARS-CoV 3CLpro, quenched FRET peptide cleavage | inhibition, % at 6 µM | 0.14% of 290,000 active; in the data active = inhibition above about 12%
CCHFV vOTU inh = CCHFV vOTU protease inhibitors, primary screen, biochemical, Pep-AMC substrate, fluorescence | inhibition, % at 11.5 µM | 0.55% of 370,000 active; in the data active = inhibition above about 30%; note: 0% = vehicle wells with enzyme and 100% = no enzyme wells
* marks the source's active call; other numbers are inactive results; i = inactive; x = no result shown. Only some compounds are listed: those with a hit (about 1.3% of all), similar ones and a draw of the others.

SMILES	Mtb hypoxia inh	VHR inh abs	SSB-PriA inh	SARS 3CLpro inh	CCHFV vOTU inh
NC(=O)c1cc(C2CCCCN2C(=O)COc2ccccc2F)[nH]n1 (stereo not given)	x	x	-7	x	x
CC(NS(=O)(=O)C=Cc1ccccc1)c1ccccc1 (stereo not given)	12	x	x	x	x
CCCCCC(=O)N/N=C/c1ccc([N+](=O)[O-])o1	x	8	x	-1	16
COc1cc(C=NNC(=O)CC#N)ccc1OC/C=C/c1ccccc1	8	x	68*	x	x
CCOc1ccc(C(=O)Nc2ccc(-c3cn4ccsc4n3)cc2)cc1OCC	x	x	-12	x	x
CN(C)c1ccc(CCNS(=O)(=O)c2ccc3c(c2)OCCO3)cc1	x	x	3	x	x
CCCCn1c(=O)[nH]c2nc3cc(N)ccc3nc2c1=O	4	1	-17	-11	50*
CS(=O)(=O)N1CCC(c2nn(CC(=O)OCc3ccccc3)c(=O)n2-c2cccs2)CC1	x	x	-22	x	x
O=C(Cc1csc(Nc2cccc(C(F)(F)F)c2)n1)NCc1ccco1	x	x	10	x	x
CCCOc1ccc(-c2nc(C#N)c(N3CCCCCC3)o2)cc1	x	x	76	x	x
O=C(CCS(=O)(=O)c1ccccc1)N1CCN(C(=O)CCS(=O)(=O)c2ccccc2)CC1	x	x	-16	x	x
O=C1c2ccccc2-c2onc3ccc(NCc4ccco4)c1c23	3	41	78*	1	x
O=[N+]([O-])c1nn(-c2cccc(Cl)c2)n(O)c1=NC1CCCCCC1	x	x	66*	x	x
COc1ccccc1Nc1ccc(S(=O)(=O)N2CCCCC2)cc1[N+](=O)[O-]	x	17	63*	1	-4
O=C(CN1C(=O)c2ccccc2C1=O)c1ccccc1	x	20	-4	-1	3
Cn1c(CSCc2ccc(Cl)cc2)n[nH]c1=S	-1	52*	-1	0	3
CCc1ccc(S(=O)(=O)/N=C2\C=C(Nc3ccc(O)cc3)C(=O)c3ccccc32)cc1	x	15	x	8	x
Cc1ccc2c(CC(=O)N3CCN(C(c4ccccc4)c4ccccc4)CC3)cc(=O)oc2c1	x	x	6	x	x
COCCCNC(=O)CSc1nc2cc(S(=O)(=O)N3CCCCC3)ccc2o1	0	x	46*	x	-6
O=[N+]([O-])c1ccccc1Nc1nc(-c2ccccn2)cs1	x	x	80*	x	x
CCN(CC)C(=O)c1sc2nc(Cc3ccccc3)[nH]c(=O)c2c1C	10	10	-12	-3	-11
Cc1cc2cc(CNC(=O)CC(C)C)ccc2n1C	15	55*	-11	-2	6
COc1ccccc1NS(=O)(=O)c1ccc(N/N=C/c2ccccc2C(=O)O)c([N+](=O)[O-])c1	x	x	i	x	x
C/C(CC(=O)Nc1cc(C)ccn1)=N\NC(=O)c1cccc(F)c1	x	52*	x	1	10
COc1ccc(-c2noc(Cn3c(=O)n(CC(C)C)c(=O)c4ccccc43)n2)cc1OC	x	x	0	x	x
SMILES	Mtb hypoxia inh	VHR inh abs	SSB-PriA inh	SARS 3CLpro inh	CCHFV vOTU inh
Cc1cc(N)n(-c2nc(-c3ccc4c(c3)OCO4)cs2)n1	x	x	2	x	x
NNC(=O)c1ccc(N2CCc3ccccc32)c([N+](=O)[O-])c1	2	14	25	7	19
CCOc1cccc2cc(C(=O)NCCn3nc(-c4ccncc4)ccc3=O)c(=O)oc12	x	x	-9	x	x
CC(=O)c1cccc(NC(=O)N2CCCC2C(=O)Nc2ccc3c(c2)OCO3)c1 (stereo not given)	9	57*	2	-3	-2
CC(C)=CC(=O)Nc1nnc(-c2cccnc2)s1	x	53*	-8	-1	5
COc1cc(C)c(Br)cc1S(=O)(=O)NCc1cccs1	10	54*	-4	-2	15
CN1CCN(S(=O)(=O)c2ccc(N3CCN(c4ccc(O)cc4)CC3)c([N+](=O)[O-])c2)CC1	1	x	17	x	8
CCC(=O)Nc1ccc(NC(=O)c2ccc3c(c2)OCO3)cc1	6	0	1	-2	-8
CCOC(=O)N1CCC(c2cc(=O)n3[nH]c(C)c(-c4ccc(F)cc4)c3n2)CC1	10	24	55*	2	7
Cc1cccc(N=NC(=S)NNc2cccc(C)c2)c1	13	x	52*	x	11
Cc1cc(-c2ccncc2)nn1CCNC(=O)c1cnn(-c2ccccc2)c1C	x	x	-2	x	x
CCN(CC)S(=O)(=O)c1ccc(N=Nc2c(C)[nH]n(C(N)=S)c2=O)cc1	8	8	9	3	31*
COc1ccc(Nc2ccc(S(=O)(=O)N3CCCCCC3)cc2[N+](=O)[O-])cc1	2	8	46*	2	-3
